Results filed as inconclusive are left out. Active and inactive are the calls of the source. Unless noted, the call rests on the fitted dose curve; in most records, active means well fitted curve in the direction sought with a large enough effect in the repeat runs; inconclusive means weak or mixed curves; inactive means no such curve, though single readings can be large; an effect the other way counts as inactive or inconclusive.
How the values were obtained:
[1] = qHTS assay for small molecules that induce genotoxicity in human embryonic kidney cells expressing luciferase-tagged ATAD5 (AID 651632); further: nearly all actives have a fitted effect of over 15% in size; further: potency means the concentration at half of the fitted maximal effect
Method in brief: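 ATAD5-luc HEK293T, 2,000 cells/well; cpd or DMSO pin-transferred; 16 hr, 37C/5% CO2; Amplite 30 min RT; luminescence.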

[2] = qHTS assay for small molecule agonists of the p53 signaling pathway - cell viability (AID 651633; calls by dose curve; further: nearly all actives have a fitted effect of over 30% in size; further: potency means the concentration at half of the fitted maximal effect)
Method in brief: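 p53RE-bla cells, seeded at 4,000 per well and rested 5 h at 37 C/5% CO2, received compounds in DMSO for 16 h at 37 C. CellTiter-Glo was then added, and luminescence was read after 30 min at room temperature to gauge cytotoxicity.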

[3] = qHTS assay for small molecules that induce genotoxicity in human embryonic kidney cells expressing luciferase-tagged ATAD5 - cell viability (AID 651634; calls by dose curve; further: nearly all actives have a fitted effect of over 25% in size)
Method in brief: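 Fluorescence from CellTiter-Fluor, reporting protease activity within live cells, served as the viability read-out. HEK293T cells carrying luciferase-tagged ATAD5 had been treated with compound for 15.5 hr at 37C.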

[4] = qHTS assay for small molecule disruptors of the mitochondrial membrane potential - cell viability (AID 720634; calls by dose curve;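 further: human HepG2 liver cancer cells; series mostly up to about 83 µM; nearly all actives have a fitted effect of over 20% in size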)
Method in brief: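 Cells: HepG2, 2,000/well, attached overnight. Compound 1 hr, 37 C/5% CO2. +m-MPI dye, +CellTiter-Glo 30 min RT. Readout: luminescence (ATP).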

[5] = qHTS assay to test for compound auto fluorescence at 590 nm (red) in HepG2 cells (AID 720674)
Method in brief: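 Rose Bengal sodium served as the red fluorophore standard. HepG2 monolayers (overnight attachment, MEM with 10% FBS) were exposed to test compounds for 1 hr at 37 C and read at Ex 540/Em 590 nm.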

[6] = qHTS assay to test for compound auto fluorescence at 535 nm (green) in HepG2 cells (AID 720675)
[7] = qHTS assay to test for compound auto fluorescence at 460 nm (blue) in HEK293 cells (AID 720678)
Method in brief: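 Blue-channel (Ex/Em 405/460 nm) intensity measured in HEK293 cultures after overnight compound exposure at 37C; signal expressed relative to triamterene. Cells plated 2,000 per well in 10% dialyzed FBS medium and allowed 4-5 hr to attach.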

[8] = qHTS assay to test for compound auto fluorescence at 590 nm (red) in HEK293 cells (AID 720679)
Method in brief: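 Red-channel autofluorescence (Ex/Em 540/590 nm; Rose Bengal sodium reference) was measured after overnight 37C, 5% CO2 exposure of attached HEK293 cells, 2,000 per well in medium with 10% dialyzed FBS.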

[9] = qHTS assay to test for compound auto fluorescence at 535 nm (green) in HEK293 cells (AID 720680)
[10] = qHTS assay to test for compound auto fluorescence at 460 nm (blue) in HEK293 cell free culture (AID 720681)
Method in brief: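 Test compounds were pinned into cell-free culture medium (DMEM with 10% FBS) and fluorescence was read directly at Ex/Em 405/460 nm. Signals were expressed as fluorescence equivalents of triamterene, with DMSO vehicle as control.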

[11] = qHTS assay to test for compound auto fluorescence at 535 nm (green) in HEK293 cell free culture (AID 720682)
Method in brief: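 No cells present: wells hold DMEM supplemented with 10% FBS, into which compound or vehicle is pinned. Green emission is then recorded (485 nm excitation, 535 nm emission) and scaled to fluorescein.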

[12] = qHTS assay to test for compound auto fluorescence at 590 nm (red) in HEK293 cell free culture (AID 720683)
Method in brief: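 Tox21 10K library compounds were pinned into cell-free DMEM with 10% FBS and fluorescence was read at excitation 540 nm. Activity is expressed as Rose Bengal sodium equivalency.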

[13] = qHTS assay to test for compound auto fluorescence at 460 nm (blue) in HepG2 cell free culture (AID 720685)
Method in brief: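 Compound (23 nL) or DMSO pinned into cell-free MEM with 10% FBS; blue fluorescence read at 405/460 nm excitation/emission, expressed as auto-fluorescence equivalency to triamterene.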

[14] = qHTS assay to test for compound auto fluorescence at 535 nm (green) in HepG2 cell free culture (AID 720686)
[15] = molecular target: Glucocorticoid receptor (Homo sapiens) (UniProt P04150); test: qHTS assay to identify small molecule agonists of the glucocorticoid receptor (GR) signaling pathway (AID 720691; active means well fitted activation curve with a large enough effect in the signal ratio in the repeat runs, not every such curve was filed as active; the % refers to the signal ratio)
Method in brief: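 Fluorescence intensity from LiveBLAzer B/G FRET substrate (2 h, room temperature) reports beta-lactamase expression driven by the glucocorticoid response element in GR-bla HeLa cells after 18 h compound exposure at 37 C.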

[16] = molecular target: Glucocorticoid receptor (Homo sapiens) (UniProt P04150); test: qHTS assay to identify small molecule antagonists of the glucocorticoid receptor (GR) signaling pathway (AID 720692; active means well fitted inhibition curve with a large enough effect in the signal ratio in the repeat runs, not every such curve was filed as active; the % refers to the signal ratio)
Method in brief: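 HeLa GR-bla cells; cmpd + dex 5 nM final, 18 h 37 C; LiveBLAzer B/G FRET substrate 2 h RT; fluorescence intensity read. Antagonist mode, qHTS.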

[17] = qHTS assay for small molecule disruptors of the mitochondrial membrane potential (AID 720635)
Method in brief: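 HepG2 cells (2,000/well) attached overnight at 37C, then took compound for 1 hr at 37C, 5% CO2. Mito-MPS dye was added for 30 min; fluorescence was read at 490/535 nm (monomers) and 540/590 nm (aggregates).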

[18] = qHTS assay to test for compound auto fluorescence at 590 nm (red) in HepG2 cell free culture (AID 720684)
Method in brief: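 Red fluorescence (540 nm excitation, 590 nm emission) was measured after compound transfer into cell-free MEM supplemented with 10% FBS. Values are equivalencies against Rose Bengal sodium.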

[19] = qHTS assay to test for compound auto fluorescence at 460 nm (blue) in HepG2 cells (AID 720687)
Method in brief: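 Cells (2,000/well in MEM with 10% FBS) attached overnight at 37 C, then were exposed to compound or DMSO for 1 hr at 37 C, 5% CO2. Fluorescence read at Ex/Em 405/460 nm, expressed as triamterene-equivalent signal.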

Measured: Potency

Chain of Glucocorticoid receptor (Homo sapiens) (P04150 whole entry, looked up): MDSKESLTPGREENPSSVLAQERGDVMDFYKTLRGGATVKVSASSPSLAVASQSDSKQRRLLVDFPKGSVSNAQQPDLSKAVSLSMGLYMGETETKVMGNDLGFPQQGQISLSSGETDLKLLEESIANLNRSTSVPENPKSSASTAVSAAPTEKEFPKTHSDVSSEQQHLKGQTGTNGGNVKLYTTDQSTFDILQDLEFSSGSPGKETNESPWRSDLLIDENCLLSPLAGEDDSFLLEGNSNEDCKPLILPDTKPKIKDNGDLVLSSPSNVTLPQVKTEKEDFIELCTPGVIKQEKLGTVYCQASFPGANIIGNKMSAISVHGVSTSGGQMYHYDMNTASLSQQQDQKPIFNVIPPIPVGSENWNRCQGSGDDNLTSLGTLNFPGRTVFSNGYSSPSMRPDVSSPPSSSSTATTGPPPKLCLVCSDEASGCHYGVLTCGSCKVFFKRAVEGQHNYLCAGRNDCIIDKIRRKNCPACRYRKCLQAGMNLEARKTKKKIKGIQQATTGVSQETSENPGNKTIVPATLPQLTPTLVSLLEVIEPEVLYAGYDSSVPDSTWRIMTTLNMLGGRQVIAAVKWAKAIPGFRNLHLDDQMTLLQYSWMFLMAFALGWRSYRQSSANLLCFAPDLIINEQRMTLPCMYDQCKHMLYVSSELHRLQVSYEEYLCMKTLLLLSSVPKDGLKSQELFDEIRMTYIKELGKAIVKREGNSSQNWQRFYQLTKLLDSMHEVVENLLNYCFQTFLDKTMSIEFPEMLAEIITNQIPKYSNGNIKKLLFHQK

NS(=O)(=O)c1cc(-c2nn[nH]n2)c(NCc2cccs2)cc1Cl
inactive: [1] | [2] | [3] | [4] | [5] | [6] | [7] | [8] | [9] | [10] | [11] | [12] | [13] | [14] | [15] | [16]

Cc1nc(-c2ccccn2)ncc1C(=O)Nn1cc(C)c2cc(F)ccc21
inactive: [1] | [2] | [3] | [4] | [17] | [5] | [6] | [7] | [8] | [9] | [10] | [11] | [12] | [13] | [14] | [15] | [16]

O=C(O)CN(CCN(CC(=O)O)CC(=O)O)CCN(CC(=O)O)CC(=O)O
active: [1] 26.6 µM
inactive: [2] | [3] | [4] | [17] | [5] | [6] | [7] | [8] | [9] | [10] | [11] | [12] | [18] | [13] | [14] | [15]

CCCNC(C)(C)COC(=O)c1ccccc1
inactive: [1] | [2] | [3] | [4] | [17] | [5] | [6] | [7] | [8] | [9] | [10] | [11] | [18] | [13] | [14] | [19] | [15]

O=CCCc1ccccc1
inactive: [1] | [2] | [3] | [4] | [5] | [6] | [7] | [8] | [9] | [10] | [11] | [12] | [18] | [13] | [14] | [19]

CN1CCN(C2=Nc3cc(F)ccc3Cc3ccccc32)CC1
inactive: [1] | [2] | [3] | [4] | [5] | [6] | [7] | [8] | [9] | [10] | [11] | [12] | [14] | [19] | [15]

CCCCCCCCCCCCOCCOS(=O)(=O)O
inactive: [1] | [3] | [4] | [5] | [6] | [7] | [8] | [9] | [10] | [11] | [12] | [18] | [13] | [14] | [19]
active: [2] 61.1 µM

— PubChem BioAssay (Tox21)
